# This is a sample that favours compounds with a hit; in the whole collection about 2.5% have one here.
# PRMT1 FP inh: inhibitors of human PRMT1; Q99873; recombinant PRMT1, activity-based probe fluorescence polarization; inhibition, % at 2.79 µM; actives 1.3% (n = 370,000);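 active = inhibition above about 21% made by adding two undisclosed values, limit read from the data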
# Target sequence (Q99873 whole entry, looked up): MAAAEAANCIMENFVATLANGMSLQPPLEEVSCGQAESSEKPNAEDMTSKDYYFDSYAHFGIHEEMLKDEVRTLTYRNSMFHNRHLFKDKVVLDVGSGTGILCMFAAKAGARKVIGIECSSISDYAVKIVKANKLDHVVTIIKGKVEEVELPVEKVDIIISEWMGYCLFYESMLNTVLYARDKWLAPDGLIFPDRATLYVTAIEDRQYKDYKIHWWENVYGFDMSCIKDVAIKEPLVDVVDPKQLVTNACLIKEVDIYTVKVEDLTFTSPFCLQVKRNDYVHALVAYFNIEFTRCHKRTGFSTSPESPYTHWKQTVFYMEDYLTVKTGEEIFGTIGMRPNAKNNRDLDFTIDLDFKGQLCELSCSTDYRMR
# MBD2 DNA inh: MBD2-methylated oligo binding inhibition | Q9UBB5 | TR-FRET, MBD2 binding to methylated oligonucleotide | inhibition, % at 4.4 µM | actives 0.31% (n = 370,000) | AID 686964; in the data active = inhibition above about 13%
# UHRF1 MBD2 ctr: blocks human UHRF1 binding to methylated DNA. actives 0.75% (n = 370,000). inhibition, % at 4.4 µM. UHRF1 binding to methylated oligo, TR-FRET. Q96T88; in the data active = inhibition above about 21%;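 also: UHRF1 SRA domain binding a hemimethylated CpG hairpin DNA probe; 0% = median of test compound wells and 100% = reference inhibitor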
# LEDGF integ inh: blocks HIV-1 LEDGF/p75-dependent DNA integration; TR-FRET IN-LEDGF/p75 DNA integration, Eu/Cy5; inhibition, % at 3.7 µM; actives 0.64% (n = 370,000); AID 743269;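 active = inhibition above the screen-wide mean plus 3 SD, cut at about 13% in these data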;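 also: signal is the Cy5 over europium emission ratio at 671 and 618 nm; 0% = plate median of compound wells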
# PRMT1 inh conf: confirmation of human PRMT1 inhibitors; AID 687036; recombinant His-PRMT1, activity-based probe fluorescence polarization; actives 42% (n = 3,300); inhibition, % at 2.79 µM; shares compounds with PRMT1 FP inh;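 active = mean inhibition across replicates above the hit cutoff derived for the earlier primary screen, cut at about 22% in these data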
# * = called active by the depositor; . = not tested or not shown.
SMILES,PRMT1 FP inh,MBD2 DNA inh,UHRF1 MBD2 ctr,LEDGF integ inh,PRMT1 inh conf
Cc1ccc2nc(-c3ccc(F)cc3)c(Cc3cccc(F)c3)n2c1,-3,-2,14,3,.
O=S(=O)(Nc1ccccc1F)c1cccc(NC(=S)NCCN2CCOCC2)c1,73*,-1,-3,3,61*
C[C@H](CO)N1C[C@H](C)[C@@H](CN(C)Cc2ccc(C(=O)O)cc2)Oc2c(cccc2N(C)C)C1=O,-2,1,-2,0,.
COc1ccc2c(c1)CC/C(=C\c1ccc(C)o1)C2=O,39*,-2,1,2,-6
CC(=O)c1ccc(OC(=O)CCc2nc3ccccc3s2)cc1,75*,-3,-1,1,27*
CCOC(=O)C(=O)NC1CC=CCC1c1ccc2c(c1)OCO2 (configuration not stated),2,-4,-2,-3,.
CCN(C[C@H]1N[C@@](C)(C(=O)OC)[C@H]2C(=O)N(C)C(=O)[C@@H]12)C(=O)Nc1ccc(Cl)cc1,-4,0,-1,-3,.
O=C(CN1C(=O)C2C3C=CC(C3)C2C1=O)OCC(=O)c1ccc([N+](=O)[O-])cc1 (configuration not stated),50*,-5,-2,2,42*
COc1ccc(-c2csc(N(CCc3ccc(OC)c(OC)c3)C(=O)COc3ccccc3)n2)cc1,9,7,4,2,.
Nc1ccc(-c2cnc3ccccc3n2)cc1,2,-8,-6,-2,.
Cc1ccc(-c2nc(N)sc2CC(=O)OCC(=O)NC2CCCC(C)C2C)cc1 (configuration not stated),1,4,-2,-2,.
Cc1ccc(NC(=O)CC2SC3=NCCN3C2=O)cc1 (configuration not stated),94*,-3,-2,2,9
CCN(CC)CCN(C(=O)c1ccc(C(=O)c2ccccc2)cc1)c1nc2cc3c(cc2s1)OCO3,1,7,1,0,.
Cc1ccc(-c2nc(N)sc2CC(=O)OCC(=O)N2C(C)CCCC2C)cc1 (configuration not stated),49*,-3,3,1,1
CCOC(=O)c1ccc(N2CSC3=C(C#N)C(c4cccs4)CC(=O)N3C2)cc1 (configuration not stated),14,-6,-5,0,.
CCN1/C(=C\C=C(C(C)=O)C(C)=O)Sc2ccccc21,-47,-32,-50,1,.
CC(C)OCCCNC(=O)CN1C(=O)CSc2ccc(S(=O)(=O)N3CCOCC3)cc21,0,-2,0,-2,.
COc1ccccc1-n1c(SC)nc(O)cc1=O,25*,9,3,-1,5
O=C1NC(=O)/C(=C/c2ccco2)N1,12,-1,-6,0,.
COC(=O)[C@@H]1C[C@@]2(c3ccccc3)c3ccccc3N(S(=O)(=O)c3ccccc3)[C@H]2N1C(=O)CNC1CCCCC1,1,2,-3,0,.
COc1ccc(O)c(/C=N/NC(=S)Nc2cccc(S(=O)(=O)N(C)C)c2)c1,-1,-1,-12,-7,.
C#CCN1C=CC(=O)[C@@H](OC(=O)Nc2ccc(Cl)cc2)[C@H]1c1ccccc1Br,3,-2,3,4,.
Clc1nssc1=Nc1nncs1,97*,11,16,4,92*
CCn1c(SCC(=O)c2ccc(-c3ccccc3)cc2)nnc1-c1ccc(C(C)(C)C)cc1,1,-3,4,1,.
CN(C)c1ccc(C=Cc2nccc3ccccc23)cc1,139*,-11,-22,2,61*
SMILES,PRMT1 FP inh,MBD2 DNA inh,UHRF1 MBD2 ctr,LEDGF integ inh,PRMT1 inh conf
O=C(Cc1ccc(S(=O)(=O)N2CCOCC2)s1)Nc1nc2c(s1)CCCC2,29*,7,14,-2,4
Cc1cccc2c1CC(C)(C)N/C2=C\C(N)=O,45*,-6,-3,6,45*
Cc1c(Cc2ccccc2)sc(NC(=O)Cc2ccccc2)c1C(N)=O,29*,0,6,-2,3
CCOC(=O)c1c(C)[nH]c(O)c1C=Nc1ccc(C(F)(F)F)cc1,29*,3,3,4,14
Cc1ccc(NC(=O)c2cc(N3C(=O)C=CC3=O)ccc2N2CCOCC2)cc1Cl,90*,-1,0,1,103*
COc1ccc(N(CC(=O)NCc2ccco2)C(=O)CCC(=O)Nc2ccccn2)cc1,-3,0,-1,-3,.
CCOc1ccccc1NC(=O)c1c(NC(=O)CCC(=O)O)sc2c1CCCCC2,25*,4,-3,3,-4
O=C(CSC1=Nc2ccccc2C2CC=NN12)Nc1ccc(F)cc1Cl (configuration not stated),32*,-3,0,3,43*
CCCCc1ccc(NC(=O)CSC2=NN3CCCC(=O)N=C3S2)cc1,-8,5,7,3,.
COc1cc(NS(=O)(=O)c2ccc(C)cc2)c2ncccc2c1,-6,-2,0,-26,.
COC(=O)/C(C#N)=C/c1c(N2CCN(c3cccc(Cl)c3)CC2)nc2c(C)cccn2c1=O,-5,0,2,3,.
Cc1cc(C)n(CCc2nc(-c3ccco3)cs2)n1,40*,2,1,8,57*
COc1cc2c(cc1OC)/C(=C/C#N)NC(C)(C)C2,1,-5,0,-1,.
CCN(CC)c1ccc(NC(=O)Nc2ccc(C(C)=O)cc2)cc1,2,-6,-9,-1,.
CCC(O)c1cnc(OCc2ccccc2)nc1OCc1ccccc1 (configuration not stated),0,7,2,-3,.
COc1ccc([N+](=O)[O-])cc1NC(=O)CSc1nc(C)cc(C)n1,54*,8,4,-4,45*
O=C(NC1CCCCC1)C(c1ccccc1)n1c(=O)c(-c2ccco2)nc2ccccc21 (configuration not stated),28*,4,-4,1,23*
O=C(Cc1ccc(F)cc1)N/N=C/c1ccc(-c2ccc(Cl)c(C(=O)O)c2)o1,1,-1,-1,-1,.
CCN1CCN(C(=S)c2ccc(OCC(=O)NCc3ccccc3)cc2)CC1,27*,1,-1,4,38*
O=C1NC(=O)/C(=C\c2ccc(N3CCOCC3)o2)N1,30*,1,1,-4,12
CC(=O)N(C(C)=O)N1C(=O)c2cccc3c(N4CCOCC4)ccc(c23)C1=O,28*,-3,-7,0,7
Cc1ccc(NC(=O)CN2C(=O)N/C(=C/c3ccc(C)o3)C2=O)cc1,76*,-2,-1,1,16
O=C(CSC1=NCCS1)Nc1nc2c(s1)CCCC2,26*,-2,-2,2,32*
CN(C)c1ccc(-c2nnn(CC(=O)NCc3ccc4c(c3)OCO4)n2)cc1,-4,-5,0,-6,.
OCCn1c(CSc2nnc(-c3ccco3)n2-c2ccccc2)nc2ccc(Cl)cc21,39*,-5,4,6,34*
O=C1C(NC(=O)N2c3ccccc3C=Cc3ccccc32)CCCCN1Cc1cccc(Cl)c1 (configuration not stated),4,1,-1,-4,.

# Assay outcomes: PubChem BioAssay, The Scripps Research Institute Molecular Screening Center
